Inconclusive results are not listed. Active and inactive are the calls of the source. How the source made its calls, unless noted: active means hit-call score of the fitted dose curve at least 0.9, where 1 is the maximum; inactive means score below 0.9.
Tests used:
[1] = ATG_NRF2_ARE_CIS: Attagene CIS-FACTORIAL HepG2 Assay for human Nuclear Factor Erythroid 2 Related Factor 2 (NFR2) response to Antioxidant Response Elements (ARE) (AID 2282992); settings: HepG2 Attagene ARE/NRF2 reporter, transcription factor activity; actives raise or lower the signal
Method in brief: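 Transient MRTU transfection of HepG2; 24 h compound exposure; TriZol RNA, RT with oligo(dT), PCR, 6-FAM primer extension, HpaI cut, CE. Bidirectional fit vs DMSO.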

[2] = ATG_Oct_MLP_CIS: Attagene CIS-FACTORIAL HepG2 Assay for human Octamer-Binding Transcription Factor (Oct) (AID 2282993); settings: HepG2 Attagene cis-factorial Oct reporter, mRNA; actives raise or lower the signal
Method in brief: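 Read-out: reporter mRNA via RT-PCR plus capillary electrophoresis of 6-FAM-labelled fragments. Transiently transfected HepG2, 24 h exposure, endogenous TF activity on cis elements. Gain or loss of signal fitted relative to DMSO.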

[3] = molecular target: Cellular tumor antigen p53 (Homo sapiens) (UniProt P04637); test: ATG_p53_CIS: Attagene CIS-FACTORIAL HepG2 Assay for human p53 Transcription Factor (AID 2282994); settings: HepG2 p53 cis-element reporter, Attagene mRNA; actives raise or lower the signal
Method in brief: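 HepG2, transient MRTU transfection (cis promoter elements, endogenous TFs); 24 h dosing; RNA isolation, RT-PCR, 6-FAM primer extension, HpaI digest, CE fluorescence; bidirectional fit vs DMSO.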

[4] = BSK_3C_TissueFactor: BioMAP Diversity Plus: 3C Assay for Tissue Factor Biomarker Activity (AID 2282997); settings: BioMAP 3C HUVEC, tissue factor biomarker readout; actives raise or lower the signal
Method in brief: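 HUVEC were treated 24 h, then surface tissue factor measured by ELISA and fitted bidirectionally against DMSO. Parallel SRB total-protein staining assessed overt cytotoxicity at the same time point.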

[5] = BSK_3C_uPAR: BioMAP Diversity Plus: 3C Assay for Urokinase-type plasminogen activator receptor (uPAR) Biomarker Activity (AID 2282998); settings: BioMAP 3C HUVEC, uPAR biomarker ELISA; actives raise or lower the signal
Method in brief: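 HUVEC primary cells; 24 h post-dose; uPAR by ELISA; gain or loss of signal fitted bidirectionally vs DMSO baseline.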

[6] = BSK_3C_VCAM1: BioMAP Diversity Plus: 3C Assay for Vascular cell adhesion molecule 1 (VCAM1) Biomarker Activity (AID 2282999); settings: BioMAP 3C HUVEC, VCAM1 ELISA, cytokine-stimulated; actives raise or lower the signal
Method in brief: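 Human umbilical vein endothelial cells (3C system), biomarker read by ELISA 24 h after dosing; bidirectional fit against DMSO baseline. Cytotoxicity tracked by SRB total-protein staining in parallel cultures at biomarker time.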

[7] = BSK_4H_Eotaxin3: BioMAP Diversity Plus: 4H Assay for Eotaxin 3 Biomarker Activity (AID 2283000); settings: primary human endothelial cells (HUVEC); actives raise or lower the signal;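 further: CCL26 protein level quantified by ELISA in parallel with SRB cytotoxicity check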
Method in brief: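 Eotaxin-3 (CCL26) levels were measured by ELISA in HUVEC primary cultures 24 h post-dosing. Gain or loss of signal was fitted in both directions, with DMSO serving as baseline and negative control.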

[8] = read-out: Intercellular Adhesion Molecule 1 (ICAM1), ICAM1 (gene 3383); test: BSK_3C_ICAM1: BioMAP Diversity Plus: 3C Assay for Intercellular Adhesion Molecule 1 (ICAM1) Biomarker Activity (AID 2283003); settings: primary human endothelial cells (HUVEC); actives raise or lower the signal
Method in brief: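 Primary human umbilical vein endothelial cells in the BioMAP 3C system were exposed to chemicals for 24 h, then ICAM-1 was quantified by ELISA. Activity was fitted bidirectionally against the DMSO negative control baseline.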

[9] = BSK_3C_Proliferation: Cell Proliferation Assessment in the BioMAP Diversity Plus: 3C Assay (AID 2283006); settings: primary human endothelial cells (HUVEC)
Method in brief: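 Human umbilical vein endothelial cells were grown sub-confluent and exposed to chemical for 48 h, then fixed with 10% TCA and stained with 0.1% sulforhodamine B; absorbance at 560 nm gave relative cell number, fitted bidirectionally against DMSO baseline.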

[10] = molecular target: Retinoic acid receptor RXR-alpha (Homo sapiens) (UniProt P19793); test: ATG_RXRa_TRANS: Attagene TRANS-FACTORIAL HepG2 Assay for human Retinoid X Receptor alpha (RXRa) (AID 2283012; active means hit-call score of the fitted dose curve at least 0.9, where 1 is the maximum)
Method in brief: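 HepG2 cells transiently transfected with multiplexed GAL4-UAS reporter units and chimeric NR-GAL4 fusions, dosed 24 h. Reporter mRNA measured by RT-PCR, FAM labelling, HpaI digestion and capillary electrophoresis; gain-of-signal fitted relative to DMSO baseline.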

[11] = molecular target: Peroxisome proliferator-activated receptor gamma (Homo sapiens) (UniProt P37231); test: ATG_PPARg_TRANS: Attagene TRANS-FACTORIAL HepG2 Assay for human Peroxisome Proliferator-activated Receptor-gamma (PPARg) (AID 2283007; active means hit-call score of the fitted dose curve at least 0.9, where 1 is the maximum)
Method in brief: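 Liver-derived HepG2 cells expressing an exogenous NR-Gal4 chimera alongside GAL4-UAS reporter genes; 24 h exposure. Fluorescence of reporter RT-PCR products, separated by capillary electrophoresis, gives mRNA induction relative to DMSO.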

[12] = molecular target: human Retinoid X Receptor beta (RXRb), RXRB (gene 6257) (UniProt P28702); test: ATG_RXRb_TRANS: Attagene TRANS-FACTORIAL HepG2 Assay for human Retinoid X Receptor beta (RXRb) (AID 2283013; active means hit-call score of the fitted dose curve at least 0.9, where 1 is the maximum)
Method in brief: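 HepG2 cells transiently transfected with multiplexed reporter units driven by GAL4-UAS and exogenous chimeric NR-Gal4 proteins; treated 24 h. Reporter mRNA measured by RT-PCR, 6-FAM labelling and capillary electrophoresis; gain-of-signal fitted versus DMSO baseline.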

[13] = molecular target: human Peroxisome Proliferator-activated Receptor alpha (PPARa), PPARA (gene 5465) (UniProt Q07869); test: ATG_PPARa_TRANS: Attagene TRANS-FACTORIAL HepG2 Assay for human Peroxisome Proliferator-activated Receptor alpha (PPARa) (AID 2283001; active means hit-call score of the fitted dose curve at least 0.9, where 1 is the maximum)
Method in brief: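 Measures transcriptional activity of an exogenous chimeric PPARa-Gal4 protein in transiently transfected HepG2 cells after 24 h dosing. Reporter mRNA quantified via RT-PCR and capillary electrophoresis; DMSO served as negative control.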

[14] = molecular target: human RAR-related Orphan Receptor beta (RORb), RORB (gene 6096) (UniProt Q92753); test: ATG_RORb_TRANS: Attagene TRANS-FACTORIAL HepG2 Assay for human RAR-related Orphan Receptor beta (RORb) (AID 2283010; active means hit-call score of the fitted dose curve at least 0.9, where 1 is the maximum)
Method in brief: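 HepG2 cells were transiently transfected with multiplexed GAL4-UAS reporter units expressing chimeric nuclear receptor–GAL4 proteins, then dosed for 24 h. Reporter mRNA was quantified by RT-PCR with fluorescent labelling and capillary electrophoresis; gain of signal was fitted relative to DMSO.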

[15] = ATG_NF_kB_CIS: Attagene CIS-FACTORIAL HepG2 Assay for human Nuclear Factor Kappa B (NF-kB) (AID 2282991); settings: HepG2 Attagene cis-factorial NF-kB reporter mRNA; actives raise or lower the signal
Method in brief: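 After 24 h compound incubation, transfected HepG2 cells yield total RNA; reporter cDNA is PCR-amplified, end-labelled with 6-FAM, HpaI-digested and analysed on a genetic analyser. Endogenous factor activity, DMSO-referenced bidirectional fit.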

[16] = molecular target: human RAR-related Orphan Receptor gamma (RORg), RORC (gene 6097) (UniProt P51449); test: ATG_RORg_TRANS: Attagene TRANS-FACTORIAL HepG2 Assay for human RAR-related Orphan Receptor gamma (RORg) (AID 2283011; active means hit-call score of the fitted dose curve at least 0.9, where 1 is the maximum)
Method in brief: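 HepG2 cells transiently transfected with GAL4-UAS reporter units and chimeric RORg-Gal4 construct; after 24 h chemical exposure, reporter mRNA measured by RT-PCR with fluorescent capillary electrophoresis, gain of signal fitted against DMSO.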

[17] = molecular target: human Thyroid Receptor alpha (THRa1), THRA (gene 7067) (UniProt P10827); test: ATG_THRa1_TRANS: Attagene TRANS-FACTORIAL HepG2 Assay for human Thyroid Receptor alpha (THRa1) (AID 2283014; active means hit-call score of the fitted dose curve at least 0.9, where 1 is the maximum)
Method in brief: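 HepG2 cells transiently transfected with chimeric NR-Gal4 and GAL4-UAS reporter units, dosed 24 h. Reporter mRNA quantified by RT-PCR, fluorescent labeling, HpaI digestion and capillary electrophoresis; gain-of-signal fit versus DMSO.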

[18] = molecular target: human Peroxisome Proliferator-activated Receptor delta (PPARd), PPARD (gene 5467) (UniProt Q03181); test: ATG_PPARd_TRANS: Attagene TRANS-FACTORIAL HepG2 Assay for human Peroxisome Proliferator-activated Receptor delta (PPARd) (AID 2283002; active means hit-call score of the fitted dose curve at least 0.9, where 1 is the maximum)
Method in brief: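 Read-out: reporter mRNA induction, quantified by fluorescent RT-PCR products resolved by capillary electrophoresis. Human HepG2 liver cells carried transiently transfected Gal4-UAS reporter constructs with chimeric NR-Gal4 fusions. Cells were dosed for 24 h; DMSO served as baseline.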

Retinoic acid receptor RXR-alpha (Homo sapiens), sequence (P19793 whole entry, looked up, the tested form may be a part): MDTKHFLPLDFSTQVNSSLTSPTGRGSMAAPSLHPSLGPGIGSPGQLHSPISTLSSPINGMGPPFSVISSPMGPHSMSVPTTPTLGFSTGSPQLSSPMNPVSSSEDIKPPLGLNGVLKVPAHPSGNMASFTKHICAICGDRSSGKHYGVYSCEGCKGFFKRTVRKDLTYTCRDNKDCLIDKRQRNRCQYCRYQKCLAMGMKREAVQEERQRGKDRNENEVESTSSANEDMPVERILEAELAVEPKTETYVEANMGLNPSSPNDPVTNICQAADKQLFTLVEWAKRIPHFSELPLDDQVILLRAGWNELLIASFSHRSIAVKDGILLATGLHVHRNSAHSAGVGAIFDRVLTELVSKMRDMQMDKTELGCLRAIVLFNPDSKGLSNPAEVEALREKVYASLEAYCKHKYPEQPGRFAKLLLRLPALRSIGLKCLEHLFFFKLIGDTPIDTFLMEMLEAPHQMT
Peroxisome proliferator-activated receptor gamma (Homo sapiens), sequence (P37231 whole entry, looked up, the tested form may be a part): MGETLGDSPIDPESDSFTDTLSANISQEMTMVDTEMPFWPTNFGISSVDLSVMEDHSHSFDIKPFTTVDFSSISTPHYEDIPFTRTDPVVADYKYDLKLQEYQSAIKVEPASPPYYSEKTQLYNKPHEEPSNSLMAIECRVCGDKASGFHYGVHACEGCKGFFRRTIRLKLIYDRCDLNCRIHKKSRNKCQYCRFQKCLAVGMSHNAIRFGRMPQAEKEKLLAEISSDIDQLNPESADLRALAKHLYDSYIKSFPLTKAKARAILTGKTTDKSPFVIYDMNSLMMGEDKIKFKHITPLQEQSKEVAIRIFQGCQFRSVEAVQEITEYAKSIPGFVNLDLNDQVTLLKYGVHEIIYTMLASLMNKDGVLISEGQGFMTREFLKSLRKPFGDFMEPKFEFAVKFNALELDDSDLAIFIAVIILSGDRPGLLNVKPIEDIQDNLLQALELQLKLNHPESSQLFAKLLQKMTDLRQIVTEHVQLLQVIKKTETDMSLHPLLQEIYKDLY
Cellular tumor antigen p53 (Homo sapiens), sequence (P04637 whole entry, looked up): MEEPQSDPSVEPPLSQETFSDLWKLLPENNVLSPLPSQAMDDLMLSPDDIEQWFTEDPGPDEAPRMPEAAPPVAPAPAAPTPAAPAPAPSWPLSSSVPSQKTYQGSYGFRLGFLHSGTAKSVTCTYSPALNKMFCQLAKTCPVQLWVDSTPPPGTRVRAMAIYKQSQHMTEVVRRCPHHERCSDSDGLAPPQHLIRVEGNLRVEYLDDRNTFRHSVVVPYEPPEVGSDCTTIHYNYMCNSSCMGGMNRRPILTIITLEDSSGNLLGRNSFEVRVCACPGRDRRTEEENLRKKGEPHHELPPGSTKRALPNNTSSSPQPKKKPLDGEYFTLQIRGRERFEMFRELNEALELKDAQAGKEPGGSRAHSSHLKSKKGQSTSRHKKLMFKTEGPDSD
human RAR-related Orphan Receptor beta (RORb), RORB (gene 6096), sequence (Q92753 whole entry, looked up, the tested form may be a part): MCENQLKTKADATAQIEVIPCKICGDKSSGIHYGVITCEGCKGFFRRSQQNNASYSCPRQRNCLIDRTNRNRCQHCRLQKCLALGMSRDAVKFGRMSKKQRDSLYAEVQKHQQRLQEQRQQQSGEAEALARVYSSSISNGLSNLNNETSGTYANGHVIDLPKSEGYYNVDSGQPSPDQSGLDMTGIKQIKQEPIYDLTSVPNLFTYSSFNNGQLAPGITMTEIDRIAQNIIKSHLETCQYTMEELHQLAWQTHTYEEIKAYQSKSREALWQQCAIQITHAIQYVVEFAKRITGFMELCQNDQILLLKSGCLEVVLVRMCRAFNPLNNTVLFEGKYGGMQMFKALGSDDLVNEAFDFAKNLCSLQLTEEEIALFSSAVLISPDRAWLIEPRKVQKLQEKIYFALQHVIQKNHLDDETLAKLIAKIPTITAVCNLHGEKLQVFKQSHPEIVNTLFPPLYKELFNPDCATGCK
human Peroxisome Proliferator-activated Receptor alpha (PPARa), PPARA (gene 5465), sequence (Q07869 whole entry, looked up, the tested form may be a part): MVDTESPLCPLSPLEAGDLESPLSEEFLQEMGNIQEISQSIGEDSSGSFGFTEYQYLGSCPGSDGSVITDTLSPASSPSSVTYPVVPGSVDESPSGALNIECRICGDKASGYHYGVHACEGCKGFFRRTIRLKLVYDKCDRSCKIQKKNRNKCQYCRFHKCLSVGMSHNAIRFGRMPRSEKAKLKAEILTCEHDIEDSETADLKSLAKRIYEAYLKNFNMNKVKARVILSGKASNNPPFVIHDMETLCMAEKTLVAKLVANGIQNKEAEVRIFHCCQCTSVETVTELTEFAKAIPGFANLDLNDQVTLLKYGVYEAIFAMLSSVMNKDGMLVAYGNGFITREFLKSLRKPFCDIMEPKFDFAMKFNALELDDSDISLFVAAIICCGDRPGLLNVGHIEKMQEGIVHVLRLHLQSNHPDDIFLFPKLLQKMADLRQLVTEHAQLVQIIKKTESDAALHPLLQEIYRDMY
human Retinoid X Receptor beta (RXRb), RXRB (gene 6257), sequence (P28702 whole entry, looked up, the tested form may be a part): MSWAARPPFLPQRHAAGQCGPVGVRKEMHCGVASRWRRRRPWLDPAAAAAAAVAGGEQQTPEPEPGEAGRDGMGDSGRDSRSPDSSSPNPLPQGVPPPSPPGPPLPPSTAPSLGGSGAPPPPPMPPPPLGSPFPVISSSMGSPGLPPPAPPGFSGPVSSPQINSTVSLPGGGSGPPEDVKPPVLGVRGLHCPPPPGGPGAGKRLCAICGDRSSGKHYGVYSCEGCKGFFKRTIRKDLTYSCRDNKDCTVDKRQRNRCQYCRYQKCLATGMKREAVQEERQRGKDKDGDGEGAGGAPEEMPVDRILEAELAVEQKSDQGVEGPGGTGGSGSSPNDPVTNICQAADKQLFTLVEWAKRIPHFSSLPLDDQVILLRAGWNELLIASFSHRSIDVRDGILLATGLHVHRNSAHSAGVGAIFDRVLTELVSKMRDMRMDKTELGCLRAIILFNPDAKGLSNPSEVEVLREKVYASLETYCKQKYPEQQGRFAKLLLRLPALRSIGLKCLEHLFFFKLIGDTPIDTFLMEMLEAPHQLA
human RAR-related Orphan Receptor gamma (RORg), RORC (gene 6097), sequence (P51449 whole entry, looked up, the tested form may be a part): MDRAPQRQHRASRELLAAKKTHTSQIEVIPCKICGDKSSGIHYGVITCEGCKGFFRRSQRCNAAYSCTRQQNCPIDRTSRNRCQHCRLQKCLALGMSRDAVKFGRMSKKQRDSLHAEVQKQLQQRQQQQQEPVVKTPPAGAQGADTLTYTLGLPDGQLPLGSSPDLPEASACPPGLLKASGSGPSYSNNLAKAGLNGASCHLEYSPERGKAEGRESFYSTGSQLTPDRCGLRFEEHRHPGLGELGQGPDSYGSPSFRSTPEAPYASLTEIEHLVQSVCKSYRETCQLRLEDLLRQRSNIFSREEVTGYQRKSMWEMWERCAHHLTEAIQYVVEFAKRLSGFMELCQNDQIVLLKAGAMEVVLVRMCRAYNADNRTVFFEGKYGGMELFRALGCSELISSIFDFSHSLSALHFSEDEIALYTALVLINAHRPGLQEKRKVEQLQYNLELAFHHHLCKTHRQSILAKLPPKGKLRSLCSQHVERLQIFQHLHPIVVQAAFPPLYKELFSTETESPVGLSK
human Thyroid Receptor alpha (THRa1), THRA (gene 7067), sequence (P10827 whole entry, looked up, the tested form may be a part): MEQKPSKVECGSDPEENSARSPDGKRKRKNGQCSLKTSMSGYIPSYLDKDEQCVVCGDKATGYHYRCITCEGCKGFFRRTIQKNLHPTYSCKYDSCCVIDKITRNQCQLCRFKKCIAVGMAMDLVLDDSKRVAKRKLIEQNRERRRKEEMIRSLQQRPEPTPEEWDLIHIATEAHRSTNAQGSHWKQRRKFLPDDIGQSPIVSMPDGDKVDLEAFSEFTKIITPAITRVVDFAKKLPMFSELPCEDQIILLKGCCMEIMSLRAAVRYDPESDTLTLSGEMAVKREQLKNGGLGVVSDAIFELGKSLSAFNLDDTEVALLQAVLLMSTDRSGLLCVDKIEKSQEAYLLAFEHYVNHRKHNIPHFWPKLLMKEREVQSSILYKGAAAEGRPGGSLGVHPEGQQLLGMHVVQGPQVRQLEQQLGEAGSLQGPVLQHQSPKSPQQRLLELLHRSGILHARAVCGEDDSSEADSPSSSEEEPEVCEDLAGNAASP
human Peroxisome Proliferator-activated Receptor delta (PPARd), PPARD (gene 5467), sequence (Q03181 whole entry, looked up, the tested form may be a part): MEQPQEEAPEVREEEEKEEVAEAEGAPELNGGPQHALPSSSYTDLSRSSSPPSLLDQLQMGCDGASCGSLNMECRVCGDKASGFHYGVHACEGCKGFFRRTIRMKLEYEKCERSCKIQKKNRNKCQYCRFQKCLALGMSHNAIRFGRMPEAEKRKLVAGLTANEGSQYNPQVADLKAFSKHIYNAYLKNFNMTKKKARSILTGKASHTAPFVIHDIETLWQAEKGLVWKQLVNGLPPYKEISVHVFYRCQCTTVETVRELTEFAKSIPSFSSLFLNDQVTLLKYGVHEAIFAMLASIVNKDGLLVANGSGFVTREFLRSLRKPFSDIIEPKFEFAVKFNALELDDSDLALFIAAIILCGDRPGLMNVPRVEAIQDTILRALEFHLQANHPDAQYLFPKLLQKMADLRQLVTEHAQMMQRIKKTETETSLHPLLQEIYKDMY

SMILES | outcome [1] | outcome [2] | outcome [3] | outcome [4] | outcome [5] | outcome [6] | outcome [7] | outcome [8] | outcome [9] | outcome [10] | outcome [11] | outcome [12] | outcome [13] | outcome [14] | AC50 [12] | outcome [15] | outcome [16] | outcome [17] | outcome [18]
COC(=O)CC(=O)OC | inactive | inactive | inactive | inactive | inactive | inactive | inactive | inactive | inactive | inactive | – | – | – | – | – | – | – | – | –
CCCC(=O)OCC | inactive | inactive | inactive | inactive | inactive | inactive | inactive | inactive | inactive | – | inactive | inactive | – | – | – | – | – | – | –
CC(=O)OC[C@H]1O[C@@](COC(C)=O)(O[C@H]2O[C@H](COC(C)=O)[C@@H](OC(C)=O)[C@H](OC(C)=O)[C@H]2OC(C)=O)[C@@H](OC(C)=O)[C@@H]1OC(C)=O | inactive | inactive | inactive | – | inactive | inactive | inactive | inactive | inactive | inactive | – | inactive | inactive | – | – | – | – | – | –
CC(C)CCCCCCOC(=O)c1ccc(C(=O)OCCCCCCC(C)C)c(C(=O)OCCCCCCC(C)C)c1 | inactive | inactive | inactive | – | inactive | inactive | inactive | inactive | inactive | inactive | inactive | – | – | inactive | 63.2 µM (active) | – | – | – | –
Nc1nc2ncc(CNc3ccc(C(=O)N[C@@H](CCC(=O)O)C(=O)O)cc3)nc2c(=O)[nH]1 | inactive | inactive | inactive | – | inactive | – | inactive | inactive | inactive | inactive | – | – | – | inactive | – | inactive | inactive | inactive | –
CCCCC(CC)COC(=O)CCCCCCCCC(=O)OCC(CC)CCCC (stereo unspecified) | inactive | inactive | inactive | – | inactive | inactive | inactive | inactive | inactive | inactive | inactive | inactive | inactive | inactive | – | – | inactive | – | inactive
CC(=O)OCCC(C)C | inactive | inactive | inactive | – | inactive | – | inactive | inactive | inactive | – | – | inactive | inactive | inactive | – | – | – | – | –

Reference: PubChem BioAssay (EPA / NIEHS)
